Most compounds without a hit are left out; they make up all but 4.7% or so of the library.
HTT promoter inh: inhibits huntingtin promoter activity | HEK293 HTT promoter firefly luciferase reporter, 24 h | Potency, µM (series often up to 57.5 µM), most hits filed as inhibitors | actives 0.93% (n = 48,000); note: nearly all actives have a fitted effect of over 50% in size
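Luminescence was read after Dual-Glo reagent and a 10 min room-temperature incubation. Values were normalized to vehicle (0% activity) and zero RLU (-100% activity). Reporter HEK293 cells had been exposed to compounds (up to 57.5 uM final) for 24 h.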
FH mod: Identification of activators of human fumarate hydratase by quantitative high-throughput screening. FH coupled MDH/diaphorase resazurin fluorescence, 15 min. Potency, µM (doses to about 79.9 µM), hits mostly inhibitors. actives 0.22% (n = 54,000). AID 1347055, 2019; note: the screen sought activators but most active calls are inhibition curves; nearly all actives have a fitted effect of over 45% in size
HTT-AS act: activators of huntingtin-antisense promoter activity; HEK293 HTT-AS promoter firefly luciferase reporter, 24 h; response scale: percent change from vehicle, -100% = no light; Potency, µM (series often up to 57.5 µM), hits mostly activators; actives 0.24% (n = 48,000); note: nearly all actives have a fitted effect of over 55% in size
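Luminescence was read after Dual-Glo reagent and a 10 min room-temperature incubation. Values were normalized to vehicle (0% activity) and zero RLU (-100% activity). Reporter HEK293 cells had been exposed to compounds (up to 57.5 uM final) for 24 h.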
NTMT1 inh: blocks human N-terminal methyltransferase 1 activity; Potency, µM (top dose mostly 114 µM), usual class: inhibitors; actives 2.5% (n = 59,000); NTMT1 MTase-Glo SAH luminescence, purified enzyme; Q9BV86; note: nearly all actives have a fitted effect of over 65% in size
Target sequence (Q9BV86 whole entry, looked up): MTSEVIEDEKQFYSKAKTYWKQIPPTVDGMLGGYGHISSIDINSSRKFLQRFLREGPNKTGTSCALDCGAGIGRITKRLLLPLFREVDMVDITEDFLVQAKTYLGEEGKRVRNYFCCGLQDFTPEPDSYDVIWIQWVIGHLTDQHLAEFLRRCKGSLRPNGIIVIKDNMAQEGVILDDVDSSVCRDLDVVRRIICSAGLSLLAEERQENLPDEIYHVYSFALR
GPR32 ag: GPR32 (DRV1) agonism, beta-arrestin recruitment. O75388. CHO-K1 GPR32 beta-arrestin PathHunter luminescence, 90 min; zero percent set by DMSO-only wells. activation, % at 76.9 µM. actives 2.5% (n = 48,000). AID 1346428;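 active = activation of at least 60% and not above a set upper limit, about 1 call in 100 departs from these limits; inconclusive = activation of 40% to 60%, or above that upper limit; inactive = activation under 40%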
Target sequence (O75388 whole entry, looked up): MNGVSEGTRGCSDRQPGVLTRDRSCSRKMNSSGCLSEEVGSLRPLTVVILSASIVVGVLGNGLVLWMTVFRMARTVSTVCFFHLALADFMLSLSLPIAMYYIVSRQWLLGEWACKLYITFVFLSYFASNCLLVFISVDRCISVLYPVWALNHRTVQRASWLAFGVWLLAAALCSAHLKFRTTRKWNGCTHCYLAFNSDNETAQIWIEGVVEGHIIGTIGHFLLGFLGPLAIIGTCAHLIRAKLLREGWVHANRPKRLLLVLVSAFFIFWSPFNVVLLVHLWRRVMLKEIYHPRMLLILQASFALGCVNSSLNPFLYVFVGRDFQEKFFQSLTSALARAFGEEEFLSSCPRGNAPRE
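Beta-arrestin recruitment read-out: luminescence from complemented beta-Gal in CHO-K1 GPR32 PathHunter cells, measured 1 h after detection reagent at ambient temperature following 90 min compound exposure at 37 °C; DMSO served as basal (EC0) control.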
GALC G270D up: raises human GALC G270D mutant activity in cells | 145M-Twi-hGALC-G270D cells (Twitcher mouse brain line with human GALC G270D), HMU-beta-Gal fluorescence, 48 h | Potency, µM (doses to about 57.5 µM), most hits filed as activators | AID 1159614 | actives 0.1% (n = 45,000); note: nearly all actives have a fitted effect of over 65% in size
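Fluorescence readout: HMU-β-gal cleavage by mutant GALC (0.1 mM final, citrate/phosphate pH 5.2 with 1 mg/mL taurocholate), stopped with carbonate/bicarbonate plus Triton X-100. Cells: murine Twitcher 145M-Twi expressing human G270D GALC; qHTS for activators.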
Hits are given with their value; . = inactive; ? = inconclusive; / = not tested or not shown; ! = a repeat was not active; [ ] = another dose, or the depositor's remark. Unless noted, calls come from the whole dose curve; as a rule, active = well fitted curve in the direction sought with a large enough effect; inconclusive = small, poorly fitted or top-dose-only effect, or another doubt; inactive = no such curve, though single readings can be large; an effect the other way counts as inactive or inconclusive.

SMILES	HTT promoter inh	FH mod	HTT-AS act	NTMT1 inh	GPR32 ag	GALC G270D up
COc1cccc(C(=O)Nc2nc(-c3nnn(-c4cc(C)ccc4C)c3C)ns2)c1	?	.	.	.	.	.
N=C(N)c1ccc2cc(OC(=O)c3ccc(N=C(N)N)cc3)ccc2c1	.	.	.	79µM!	.	.
CC(C)n1c(=O)c(C(=O)NC2CC3CCC(C2)N3C[C@@H](O)CN(C)S(C)(=O)=O)cc2ccccc21 (stereo not given in full)	/	.	/	.	/	/
CN1CCN(C(=O)c2ccc3cc(CCNc4ncnc5ccc(C#N)cc45)ccc3c2)CC1	/	.	/	.	/	/
CC(=O)O[C@H]1CC(C)(C)CC2[C@]13CO[C@@]21CCC2[C@@]4(C)CC[C@H](O[C@@H]5OC[C@H](O[C@@H]6O[C@H](CO)[C@@H](O)[C@H](O)[C@H]6O[C@@H]6OC[C@@H](O[C@@H]7O[C@H](CO)[C@@H](O)[C@H](O)[C@H]7O)[C@H](O)[C@H]6O)[C@H](O)[C@H]5O[C@@H]5O[C@H](CO)[C@@H](O)[C@H](O)[C@H]5O)[C@@](C)(CO)C4CC[C@@]2(C)[C@]1(C)C[C@H]3O (stereo not given in full)	/	.[13.5 µM]	/	.[6.45 µM]	/	/
Clc1ccccc1-c1nc(-c2ccncc2)no1	.	.	?	?	.	.
O=C1Cc2cc(S(=O)(=O)N3CCN(c4ccc(CO)cc4)CC3)ccc2N1	/	/	/	50.1µM	/	/
Cc1ccc(-c2cc3nccc(-c4cc([N+](=O)[O-])ccc4O)n3n2)cc1	?	.	.	?	.	.
C[C@@H]1O[C@@H](O[C@H]2[C@H](O[C@H]3[C@H](O[C@H]4CC[C@@]5(C)C(CC[C@]6(C)C5CC=C5[C@@H]7CC(C)(C)CC(=O)[C@]7(C)CC[C@]56C)[C@@]4(C)CO)O[C@H](C(=O)O)[C@@H](O)[C@@H]3O)O[C@H](CO)[C@H](O)[C@@H]2O)[C@H](O)[C@H](O)[C@H]1O (stereo not given in full)	/	.	/	.[12.6 µM]	/	/
Cc1nc2ccccc2c(=O)n1-c1ccc(NC(=O)c2ccccc2[N+](=O)[O-])cc1	.	.	.	.	68	.
CN1C(=O)c2ccccc2Sc2ccc(NC(=O)N3CCN(c4ccccc4)CC3)cc21	25µM	.	.	.	.	.
COc1cccc(NCc2cccn2-c2nnc(N3CCC(C)CC3)s2)c1	10µM	.	.	.	.	.
COc1ccc(CC2=NN3C([C@@H](CCc4ccccc4)[C@@H](C)O)=NC(C)C3C(=O)N2)cc1OC (stereo not given in full)	.	.	7.7µM	?	/	/
C=C(C)C1Cc2c(ccc3c2OCC(c2ccc(O)cc2O)C3)O1 (stereo not given)	/	.	/	.	/	/
CCN(CC)C(=O)c1ccc2c(c1)N(Cc1ccc(C(F)(F)F)cc1)C(=O)c1ccccc1S2	.	.	.	.	87	.
CCOC(=O)c1ccc(N2C(=O)c3n[nH]c(-c4cccs4)c3C2c2ccc(OCC)cc2)cc1 (stereo not given)	?	?	.	.	.	.
Cc1cccc(CNC(=O)c2ccc(-c3nc(CS(=O)(=O)c4ccccc4)c(C)o3)cc2)c1	?	.	.	.	80	?
CN(Cc1ccco1)S(=O)(=O)c1nnc(NC(=O)c2cccc(Cl)c2)s1	.	.	.	.	?	.
N#Cc1ccc(-c2ccc(CNc3ccc(N4CCC(C(F)(F)F)CC4)cc3)o2)cc1	/	/	/	.	/	/
CCOC(=O)c1c(Nc2ccccc2)nnc(-c2ccccc2)c1-c1ccccc1	.	.	.	.	.	.
CC(=O)N1CCN(c2ccc(O)cc2)CC1	.	?	.	28µM	.	.
Cc1nc(NCc2ccc(-c3ccnc(C(F)(F)F)c3)cc2)c2ccccc2n1	/	/	/	.	/	/
CCc1ccc(NCc2cccn2-c2nnc(N3CCCCCC3)s2)cc1	10µM	.	.	.	.	.
O=C1c2ccccc2-c2onc3c(N4CCN(C5CCCCC5)CC4)cc(NCCO)c1c23	.	.	.	?	.	.
O=C(COc1ccc(Cl)cc1)NCCc1csc(-c2ccc(C(F)(F)F)cc2)n1	.	.	.	?	.	.
SMILES	HTT promoter inh	FH mod	HTT-AS act	NTMT1 inh	GPR32 ag	GALC G270D up
C=C(C)C1CCC2(C(=O)OC3OC(COC4OC(CO)C(O)C(O)C4O)C(OC4OC(C)C(O)C(O)C4O)C(O)C3O)CCC3(C(=O)O)C(CCC4C5(C)CCC(=O)C(C)(C)C5CCC43C)C12 (stereo not given)	/	.	/	.[12.6 µM]	/	/
Cc1ccc(NS(=O)(=O)c2ccc3ccccc3c2)cc1C	/	/	/	.	/	/
O=C(O)/C(S)=C/c1ccc(I)cc1	/	/	/	79.4µM	/	/
CN(C)c1ccc(C(=C2C=CC(=[N+](C)C)C=C2)c2ccccc2)cc1	?	?	.	22µM	95	.
Cc1ccccc1N1CC(c2nc3ccccc3n2CCC2CCCCC2)CC1=O (stereo not given)	?	.	.	?	.	.
O=C(CSc1cn(CCNC(=O)c2ccccc2F)c2ccccc12)Nc1ccc2c(c1)OCCO2	.	.	.	.	?	.
CC(C)=CCC/C(C)=C/CC/C(C)=C/CSc1ccccc1C(=O)O	/	?	/	50µM	/	/
N#Cc1ccc(NS(=O)(=O)c2ccc(NC(=O)Cc3ccc(F)c(Cl)c3)cc2)cc1	/	/	/	.	/	/
C(=C\c1cccs1)/c1cccnc1	/	/	/	.	/	/
CCOC(=N)c1nc2ccc3ncnc(Nc4cc(F)c(F)cc4Cl)c3c2s1	/	/	/	.	/	/
COc1cccc(C(=O)Nc2nc(-c3nnn(-c4ccccc4C(F)(F)F)c3C)ns2)c1	?	.	.	.	91	.
COc1ccccc1-c1nc(SCC(=O)c2ccccc2)n[nH]1	.	.	.	.	?	.
COc1cc(O)c(C(CC(=O)N2CCC(C)CC2)c2ccc(C)cc2)c(OC)c1 (stereo not given)	/	/	/	.	/	/
Cc1ccc(S(=O)(=O)Nc2cnccc2C(=O)Nc2ccccc2)cc1	/	/	/	.	/	/
CC(C)c1ccccc1-c1nc(NCc2ccc(-c3cccnc3)cc2)c2ccsc2n1	/	/	/	.	/	/
CN(C)c1ccc(C2N=C(Nc3nc4ccccc4o3)NC3=C2C(=O)CCC3)cc1 (stereo not given)	/	/	/	.	/	/
CC1(C)CC(NC(=O)C(=O)Nc2ccc(Cl)cc2)CC(C)(C)N1	/	.	/	.	/	/
CN(C/C=C/C#CC(C)(C)C)Cc1cccc2ccccc12	.	.	.	.	95	.
CC1CCC2(OC1)OC1CC3C4CC=C5CC(O)CC(O[C@@H]6OC[C@@H](O)[C@H](O)[C@H]6O)C5(C)C4CCC3(C)C1(O)C2C (stereo not given in full)	/	.	/	.[12.6 µM]	/	/
O=C(Nc1ccc(Br)cc1)c1cccc(C(=O)Nc2ccc(Br)cc2)c1	.	.	.	.	71	.
Cc1cc(C(=O)N2CCCCc3ccccc32)ccc1CNC(=O)N1CCC[C@H]1C(=O)N(C)C	/	.	/	.	/	/
COc1ccccc1NC(=O)c1sc2nc3c(cc2c1N)CCCCCC3	.	.	.	.	.	11µM
COc1ccc(C(=O)Nc2ccccc2)cc1S(=O)(=O)Nc1ccc(Br)cc1	.	.	.	.	90	.
Cc1ccc(OCc2nc(-c3ccc(C(=O)NCCc4ccc(S(N)(=O)=O)cc4)cc3)oc2C)cc1	?	.	.	.	82	.
Cc1cc(OCCCS(C)(=O)=O)cc(C)c1-c1cccc(COc2ccc3c(c2)OC[C@H]3CC(=O)O)c1	.	.	.	79.4µM!	/	/
Cc1ccc(/C=C/C(=O)Nc2nc(-c3cccs3)ns2)cc1	.	.	.	.	70	.
O=C(N/N=C/c1ccc(O)c(O)c1)c1cc2ccccc2cc1O	/	.	/	.[12.6 µM]	/	/
O=S(=O)(Nc1ccc(S(=O)(=O)Nc2nccs2)cc1)c1ccc2ccccc2c1	/	/	/	.	/	/
